# Where “and” joins values, the source holds several entries; their conditions need not be identical. Equal entries are not always repeated. A number with no mark means an inactive call. Results filed as inconclusive are left out. Where a call stands in place of a potency, no number is given. Calls of active or inactive are those of the source. Unless noted, calls follow the shape of the dose curve; as a rule, active = well fitted curve in the direction sought with a large enough effect; inconclusive = small, poorly fitted or top-dose-only effect, or another doubt; inactive = no such curve, though single readings can be large; an effect the other way counts as inactive or inconclusive.
# Legend:
# [1] = qHTS Assay for Identification of Small Molecule Agonists for Hypoxia Response Element Signaling Pathway (AID 914; active = well fitted activation curve with a large enough effect in the signal ratio, with a control signal flat, not every such curve was filed as active; the % refers to the signal ratio; also: potency is read from the fitted curve at half-maximal effect); conditions: ME-180 HRE-bla reporter, beta-lactamase ratio, CoCl2, 17 h; activation: stronger effect = higher value
# How it was run: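 HRE-bla ME-180 cells, overnight plating in Opti-MEM with 0.5% dialyzed FBS; cpd titration + EC50 CoCl2, 17 h, 37 degrees Celsius; CCF4 2.5 h RT; 460/530 nm ratio; AC50.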
# [2] = target: Cytochrome P450 3A4 (Homo sapiens) (UniProt P08684); experiment: qHTS Assay for Activators of Cytochrome P450 3A4 (AID 885); also: nearly all actives have a fitted effect of over 65% in size
# How it was run: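 Using 20nM recombinant human CYP3A4 in potassium phosphate (200mM), substrate Luciferin-PPXE at 25uM, luminescent luciferin detection followed a 60-min RT NADPH reaction; data scaled to 57 uM ketoconazole.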
# [3] = qHTS Assay for Identification of Small Molecule Antagonists for NFkB Signaling Pathway (AID 895; active = well fitted inhibition curve with a large enough effect in the signal ratio, with a control signal flat, not every such curve was filed as active; the % refers to the signal ratio)
# How it was run: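 ME-180 NFkB-bla cells (beta-lactamase under NFkB response element), plated overnight, treated with compound then 10 pM TNF alpha (about EC50) for 5 hrs at 37 C. LiveBLAzer FRET read at 460/530 nm emission, 405 nm excitation.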
# [4] = target: Muscarinic acetylcholine receptor M1 (Rattus norvegicus) (UniProt P08482); experiment: qHTS Assay for Antagonists of Acetylcholine Muscarinic M1 Receptor: Kinetic Measurement of Intracellular Calcium Response (AID 943);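 also: Fluo-4 calcium signal as peak divided by basal fluorescence over 4 min; series mostly up to about 35 µM; nearly all actives have a fitted effect of over 75% in size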
# How it was run: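 Quantitative HTS in CHO-M1 (rat receptor) cells: 10 min compound exposure ahead of 100 nM carbachol, Fluo-4 fluorescence followed 4 min, value expressed as peak-to-basal ratio.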
# [5] = target: alpha-glucosidase (Oryza sativa, rice) (UniProt Q653V4); experiment: Counterscreen for Glucocerebrosidase Inhibitors: qHTS Assay for Rice alpha-Glucosidase at pH 5.0 (AID 997)
# How it was run: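 Endpoint fluorogenic assay at pH 5.0: compounds (0.7 nM to 77 uM) titrated against 4 nM rice enzyme and 400 uM 4-MU-alpha-glucoside for 20 min at room temperature; NaOH/glycine stop, read ex 365/em 440 nm, Hill-fitted AC50.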
# [6] = target: Cytochrome P450 2C9 (Homo sapiens) (UniProt P11712); experiment: qHTS Assay for Inhibitors and Substrates of Cytochrome P450 2C9 (AID 883); also: nearly all actives have a fitted effect of over 60% in size; also: potency is read from the fitted curve at half-maximal effect
# How it was run: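 Signal: luciferase luminescence reporting luciferin produced by CYP2C9. Conditions: 10nM enzyme, Luciferin-H 100uM at KM, 25mM KPO4, 37C, 60 min NADPH-driven reaction. Reference: 57uM sulphaphenazole as 100% inhibition.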
# [7] = target: Muscarinic acetylcholine receptor M1 (Rattus norvegicus) (UniProt P08482); experiment: qHTS Assay for Antagonists of Acetylcholine Muscarinic M1 Receptor: Measurement of IP-One Response (AID 944); also: nearly all actives have a fitted effect of over 75% in size
# How it was run: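 Antagonism was measured as loss of carbachol-driven (EC80) IP1 accumulation in CHO cells carrying rat M1, using a homogeneous IP-One TR-FRET kit read at 620 and 665 nm.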
# [8] = target: Alpha-galactosidase A (Homo sapiens) (UniProt P06280); experiment: Counterscreen for Glucocerebrosidase Inhibitors: qHTS Assay for Human alpha-Galactosidase at pH 4.5 (AID 992)
# How it was run: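 Each compound is preincubated briefly with 2 nM enzyme before substrate addition (80 uM); plates then sit 20 min at ambient temperature, are quenched with 1M NaOH/1M glycine, and read fluorometrically.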
# [9] = Confirmation and Secondary Assay for Modulators of Hemoglobin Beta Chain Splicing at IVS2 705 locus (AID 930);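 also: HeLa cells stably expressing the EGFP-705 splicing reporter; GFP fluorescence per well restored by corrected splicing of the IVS2-705 intron in EGFP; series mostly up to about 46 µM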
# How it was run: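 Read-out: total peak GFP fluorescence per well (488 nm excitation, 500-520 nm emission) by laser-scanning cytometry. Cells: HeLa EGFP-705 splicing reporter, 2 days compound exposure in Optimem/2% FCS.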
# [10] = target: Cytochrome P450 2D6 (Homo sapiens) (UniProt P10635); experiment: qHTS Assay for Inhibitors and Substrates of Cytochrome P450 2D6 (AID 891); also: nearly all actives have a fitted effect of over 60% in size; also: potency is read from the fitted curve at half-maximal effect
# How it was run: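 Luminescent read-out of luciferin formed by 5 nM human CYP2D6 demethylating 30 uM Luciferin-ME EGE (Km level) over 60 min at room temperature after NADPH regeneration addition. Data normalized to full inhibition by 1.43 uM quinidine.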
# [11] = target: Pyruvate kinase (Leishmania mexicana) (UniProt Q27686); experiment: qHTS Validation Assay for Activators of Leishmania Mexicana Pyruvate Kinase (AID 959); conditions: purified L. mexicana pyruvate kinase, enzyme activity
# How it was run: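 Luminescent ATP detection (PKLight) after a 1 h room-temperature reaction of 0.2 nM LmPYK E451W mutant with 0.5 mM PEP and 0.1 mM ADP at pH 7.2. Activity is normalized to DMSO-only control wells.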
# [12] = target: Cytochrome P450 2C19 (Homo sapiens) (UniProt P33261); experiment: qHTS Assay for Inhibitors and Substrates of Cytochrome P450 2C19 (AID 899); also: nearly all actives have a fitted effect of over 60% in size
# How it was run: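 Signal comes from luciferase acting on luciferin released by CYP2C19-mediated hydroxylation of Luciferin-H EGE, 10uM (KM). Assay mix: 5nM enzyme, 50mM KPO4; 60 min at 37C with NADPH regeneration. Data normalized against 57uM ketoconazole.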
# [13] = target: Tyrosyl-DNA phosphodiesterase 1 (Homo sapiens) (UniProt Q9NUW8); experiment: Confirmation Assay for Inhibitors of Tyrosyl-DNA Phosphodiesterase (TDP1) (AID 489007); conditions: recombinant human TDP1 enzymatic activity, dose-response; also: potency is read from the fitted curve at half-maximal effect; nearly all actives have a fitted effect of over 40% in size
# How it was run: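 Loss of AlphaScreen signal reports Tdp1 cleavage of a dual-labelled DNA substrate. Conditions: 1 nM E. coli-derived enzyme, 15 nM substrate, 15 min compound preincubation, 5 min reaction, 10 min bead incubation, all at room temperature.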
# Chain of Cytochrome P450 2C9 (Homo sapiens) (P11712 whole entry, looked up): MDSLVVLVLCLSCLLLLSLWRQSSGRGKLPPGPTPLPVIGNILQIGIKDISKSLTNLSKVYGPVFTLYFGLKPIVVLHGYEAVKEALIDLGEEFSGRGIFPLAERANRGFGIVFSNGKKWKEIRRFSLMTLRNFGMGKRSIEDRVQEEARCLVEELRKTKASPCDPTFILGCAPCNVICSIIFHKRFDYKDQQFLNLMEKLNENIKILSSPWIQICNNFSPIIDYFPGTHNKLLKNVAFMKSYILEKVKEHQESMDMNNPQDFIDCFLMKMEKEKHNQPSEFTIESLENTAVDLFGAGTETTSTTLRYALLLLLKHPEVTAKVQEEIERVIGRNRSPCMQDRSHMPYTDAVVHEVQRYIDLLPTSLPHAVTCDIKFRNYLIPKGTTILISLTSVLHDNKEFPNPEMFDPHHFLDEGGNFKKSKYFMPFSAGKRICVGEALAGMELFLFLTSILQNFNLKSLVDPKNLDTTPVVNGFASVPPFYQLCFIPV
# Chain of Alpha-galactosidase A (Homo sapiens) (P06280 whole entry, looked up): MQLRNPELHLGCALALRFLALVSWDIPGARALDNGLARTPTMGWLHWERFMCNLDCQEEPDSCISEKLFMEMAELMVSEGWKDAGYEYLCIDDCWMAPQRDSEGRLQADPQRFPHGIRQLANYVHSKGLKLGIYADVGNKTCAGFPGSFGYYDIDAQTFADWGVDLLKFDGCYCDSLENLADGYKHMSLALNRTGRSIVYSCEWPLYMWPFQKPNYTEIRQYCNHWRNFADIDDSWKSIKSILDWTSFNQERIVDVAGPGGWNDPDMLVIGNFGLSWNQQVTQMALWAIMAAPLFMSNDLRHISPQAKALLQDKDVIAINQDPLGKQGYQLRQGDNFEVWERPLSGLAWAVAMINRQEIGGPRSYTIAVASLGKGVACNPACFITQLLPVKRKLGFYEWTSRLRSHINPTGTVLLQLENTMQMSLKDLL
# Chain of Cytochrome P450 3A4 (Homo sapiens) (P08684 whole entry, looked up): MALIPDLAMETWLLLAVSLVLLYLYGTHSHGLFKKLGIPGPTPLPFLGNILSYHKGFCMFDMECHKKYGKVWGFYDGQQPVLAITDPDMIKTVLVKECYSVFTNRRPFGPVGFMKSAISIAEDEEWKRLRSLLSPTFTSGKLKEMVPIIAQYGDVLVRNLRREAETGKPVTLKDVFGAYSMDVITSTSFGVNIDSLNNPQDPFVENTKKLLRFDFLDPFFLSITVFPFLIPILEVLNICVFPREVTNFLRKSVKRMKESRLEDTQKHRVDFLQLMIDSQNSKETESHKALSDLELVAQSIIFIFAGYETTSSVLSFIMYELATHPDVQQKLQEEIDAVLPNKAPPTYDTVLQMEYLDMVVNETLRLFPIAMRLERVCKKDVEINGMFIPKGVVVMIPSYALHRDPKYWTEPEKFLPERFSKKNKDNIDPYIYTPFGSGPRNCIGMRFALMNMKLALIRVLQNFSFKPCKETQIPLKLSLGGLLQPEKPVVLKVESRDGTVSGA
# Chain of Cytochrome P450 2D6 (Homo sapiens) (P10635 whole entry, looked up): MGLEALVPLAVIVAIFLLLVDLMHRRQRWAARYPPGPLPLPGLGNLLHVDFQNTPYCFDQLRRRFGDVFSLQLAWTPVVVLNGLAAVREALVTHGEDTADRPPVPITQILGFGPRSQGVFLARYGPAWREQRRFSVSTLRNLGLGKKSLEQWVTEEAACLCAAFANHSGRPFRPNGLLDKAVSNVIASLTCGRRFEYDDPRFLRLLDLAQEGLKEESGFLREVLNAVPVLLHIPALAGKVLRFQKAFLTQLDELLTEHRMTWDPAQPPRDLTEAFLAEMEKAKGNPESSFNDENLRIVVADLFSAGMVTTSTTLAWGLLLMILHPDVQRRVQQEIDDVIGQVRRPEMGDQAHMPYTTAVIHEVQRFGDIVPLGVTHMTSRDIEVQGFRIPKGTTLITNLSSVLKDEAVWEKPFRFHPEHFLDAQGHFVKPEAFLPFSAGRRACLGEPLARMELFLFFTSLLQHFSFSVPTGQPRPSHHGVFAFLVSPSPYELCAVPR
# Chain of Muscarinic acetylcholine receptor M1 (Rattus norvegicus) (P08482 whole entry, looked up): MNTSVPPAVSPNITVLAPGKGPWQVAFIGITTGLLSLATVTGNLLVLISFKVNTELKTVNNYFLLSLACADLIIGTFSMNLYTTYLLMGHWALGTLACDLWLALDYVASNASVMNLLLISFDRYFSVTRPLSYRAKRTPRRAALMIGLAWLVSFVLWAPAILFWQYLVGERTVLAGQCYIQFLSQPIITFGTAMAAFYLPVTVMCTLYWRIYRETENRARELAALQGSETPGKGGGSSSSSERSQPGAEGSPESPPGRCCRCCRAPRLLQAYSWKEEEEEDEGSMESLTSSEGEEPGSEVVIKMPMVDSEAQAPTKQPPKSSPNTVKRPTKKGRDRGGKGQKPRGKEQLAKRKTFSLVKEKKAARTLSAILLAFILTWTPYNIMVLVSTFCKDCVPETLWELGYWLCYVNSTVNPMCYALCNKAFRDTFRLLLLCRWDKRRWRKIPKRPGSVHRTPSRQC
# Chain of Cytochrome P450 2C19 (Homo sapiens) (P33261 whole entry, looked up): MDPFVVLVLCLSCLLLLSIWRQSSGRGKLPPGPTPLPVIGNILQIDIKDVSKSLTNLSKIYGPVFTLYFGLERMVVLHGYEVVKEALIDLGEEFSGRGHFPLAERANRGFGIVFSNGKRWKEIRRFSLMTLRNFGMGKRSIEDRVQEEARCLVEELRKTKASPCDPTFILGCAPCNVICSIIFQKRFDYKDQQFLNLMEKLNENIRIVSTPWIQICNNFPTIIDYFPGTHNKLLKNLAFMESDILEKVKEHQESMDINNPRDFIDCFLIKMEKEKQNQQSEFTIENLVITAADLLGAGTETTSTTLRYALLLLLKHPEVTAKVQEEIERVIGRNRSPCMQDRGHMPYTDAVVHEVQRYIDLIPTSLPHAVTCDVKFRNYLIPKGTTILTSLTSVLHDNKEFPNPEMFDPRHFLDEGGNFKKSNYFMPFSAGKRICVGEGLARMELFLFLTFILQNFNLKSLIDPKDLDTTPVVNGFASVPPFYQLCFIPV
# Chain of Pyruvate kinase (Leishmania mexicana) (Q27686 2-499 E452W): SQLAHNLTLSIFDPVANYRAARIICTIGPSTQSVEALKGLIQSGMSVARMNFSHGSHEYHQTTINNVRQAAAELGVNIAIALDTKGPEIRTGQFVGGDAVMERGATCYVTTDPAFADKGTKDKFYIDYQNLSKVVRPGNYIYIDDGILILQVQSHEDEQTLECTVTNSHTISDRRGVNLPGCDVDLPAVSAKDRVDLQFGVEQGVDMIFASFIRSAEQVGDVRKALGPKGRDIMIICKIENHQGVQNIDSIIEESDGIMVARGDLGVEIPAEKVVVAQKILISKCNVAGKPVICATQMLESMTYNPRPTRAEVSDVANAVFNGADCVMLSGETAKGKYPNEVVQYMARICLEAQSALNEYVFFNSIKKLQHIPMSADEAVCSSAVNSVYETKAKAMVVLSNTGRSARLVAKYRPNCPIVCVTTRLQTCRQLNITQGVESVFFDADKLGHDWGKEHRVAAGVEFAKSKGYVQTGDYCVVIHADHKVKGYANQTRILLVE
# Chain of Tyrosyl-DNA phosphodiesterase 1 (Homo sapiens) (Q9NUW8 whole entry, looked up): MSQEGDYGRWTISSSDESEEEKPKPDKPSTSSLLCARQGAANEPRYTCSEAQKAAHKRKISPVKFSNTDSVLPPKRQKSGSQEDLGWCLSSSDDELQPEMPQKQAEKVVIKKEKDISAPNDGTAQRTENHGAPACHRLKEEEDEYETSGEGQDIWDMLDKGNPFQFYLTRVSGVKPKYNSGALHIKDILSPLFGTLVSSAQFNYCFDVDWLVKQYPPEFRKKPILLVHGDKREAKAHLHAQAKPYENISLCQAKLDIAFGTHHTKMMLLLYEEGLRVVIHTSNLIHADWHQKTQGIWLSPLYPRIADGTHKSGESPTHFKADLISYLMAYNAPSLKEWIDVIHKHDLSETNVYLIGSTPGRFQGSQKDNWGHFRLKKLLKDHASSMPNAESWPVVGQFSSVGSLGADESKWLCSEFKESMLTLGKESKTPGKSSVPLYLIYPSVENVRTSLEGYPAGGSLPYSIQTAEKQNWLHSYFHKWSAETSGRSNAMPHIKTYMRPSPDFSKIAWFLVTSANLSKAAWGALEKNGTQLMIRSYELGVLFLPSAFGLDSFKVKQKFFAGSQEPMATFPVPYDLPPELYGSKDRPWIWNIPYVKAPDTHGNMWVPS
smiles,measurement,setting,value
CN1CCN(c2ncc3nc(-c4ccccc4)c(=O)n(CCC#N)c3n2)CC1,Potency,[1],3.16 µM (active)
Cn1c(=O)c(-c2ccccc2)nc2cnc(N3CCNCC3)nc21,Potency,[1],3.16 µM (active)
N[C@H](C(=O)N[C@@H]1C(=O)N2C(C(=O)O)=C(Cl)CS[C@@H]12)c1ccccc1,Potency,[2],inactive
same,Potency,[3],inactive
same,Potency,[4],inactive
same,outcome,[5],inactive
CCCCCN(CCCCC)C(=O)[C@H](CCC(=O)O)NC(=O)c1ccc(Cl)c(Cl)c1,Potency,[6],3.98 µM (active)
same,Potency,[2],inactive
same,Potency,[3],inactive
same,Potency,[4],inactive
same,Potency,[7],inactive
N[C@@H](CO)C(=O)NNCc1ccc(O)c(O)c1O,Potency,[3],inactive
same,Potency,[4],inactive
same,Potency,[7],inactive
COc1ccc([C@H]2Sc3ccccc3N(CCN(C)C)C(=O)[C@H]2OC(C)=O)cc1,outcome,[8],inactive
Cc1cccc(CNc2ncnc3ccc(-c4cccc(NS(C)(=O)=O)c4)cc23)c1,outcome,[9],inactive
O=c1c(-c2cc(F)cc(F)c2)nc2cnc(Oc3ccccc3)nc2n1C[C@H]1CCCO1,Potency,[2],inactive
same,activation,[1],3.51%
O=C(C1CCCCC1)N1CC(=O)N2CCc3ccccc3[C@@H]2C1,Potency,[10],inactive
CC(=O)OCC1=C(C(=O)O)N2C(=O)[C@@H](NC(=O)Cc3cccs3)[C@@H]2SC1,Potency,[2],inactive
same,activation,[1],-3.21% and -0.503%
same,Potency,[4],inactive
same,Potency,[7],inactive
same,Potency,[11],25.1 µM (active)
O=C(c1ccccc1)c1ccc2n1CC[C@H]2C(=O)O,Potency,[7],inactive
same,outcome,[8],inactive
COc1ccccc1CN1CC[C@@]2(CCCN(C(=O)c3ccco3)C2)C1,Potency,[2],inactive
same,Potency,[10],501 nM (active)
same,activation,[1],6.4%
C[C@@]12CCC(=O)C=C1CC[C@H]1[C@H]3CC[C@](O)(C(=O)CO)[C@]3(C)CC(=O)[C@@H]12,Potency,[6],inactive
same,Potency,[10],inactive
same,Potency,[12],inactive
C[C@@]12CCC(=O)C=C1CC[C@@H]1[C@@H]2[C@H](O)C[C@]2(C)[C@@H]1CC[C@]2(O)C(=O)CO,Potency,[10],inactive
same,Potency,[12],inactive
CCCN[C@@H](C)C(=O)Nc1ccccc1C,outcome,[5],inactive
COc1cc(=O)n(C)c2c(OC[C@@H](O)C(C)(C)O)cccc12,Potency,[6],inactive
same,Potency,[2],inactive
same,Potency,[10],inactive
same,Potency,[12],inactive
same,Potency,[4],inactive
same,Potency,[7],inactive
CN1C(=O)CC[C@@H]1c1cccnc1,Potency,[2],inactive
same,Potency,[10],inactive
same,Potency,[3],inactive
same,Potency,[12],inactive
same,Potency,[4],inactive
same,Potency,[7],inactive
same,outcome,[5],inactive
O=c1c(-c2cccs2)nc2cnc(Oc3cccc(Cl)c3)nc2n1C1CC1,Potency,[1],3.16 µM (active)
CCNc1ncc2nc(-c3ccc(OC)cc3)c(=O)n(Cc3cccc(OC)c3)c2n1,Potency,[2],inactive
C[C@@H](CCc1ccccc1)NC[C@H](O)c1ccc(O)c(C(N)=O)c1,Potency,[10],3.98 µM (active) and 2 µM (active)
same,Potency,[7],inactive
same,outcome,[5],inactive
NC(=O)c1cc[n+](CC2=C(C(=O)O)N3C(=O)[C@@H](NC(=O)[C@H](c4ccccc4)S(=O)(=O)[O-])[C@@H]3SC2)cc1,Potency,[3],inactive
same,Potency,[4],inactive
same,Potency,[11],3.16 µM (active)
same,outcome,[8],inactive
same,Potency,[13],12.6 µM (active)
CN(C)Cc1ccccc1-c1ccc2ncnc(NCc3cccs3)c2c1,outcome,[9],inactive

# — PubChem BioAssay (NCATS)
